# Tested on: VDR:RXRa (NR concentration 270 nM, RXRa partner concentration 90 nM)
# Assay: PBM binding z-score (relative to random genomic background probes); higher = stronger binding; sequences stand for … in GC…GCGATTGACAGCGTAGAATGAAGG
# Description: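 Protein-binding microarray (Agilent 4x180K custom design, double-stranded 60-nt probes: 5' GC cap, 34-nt variable region, 24-nt constant primer region; full probe sequence given). Purified or IVT nuclear receptor:RXRα heterodimers (3:1 NR:RXRα, mostly 270:90 nM) or homodimers were incubated for 1 h in PBS with 2% milk and no ligand, then detected with Alexa488 antibodies. Fluorescence from o1-orientation probes (~5 replicates averaged) was converted to z-scores against 500 random hg19 background probes. Variable regions are seed direct-repeat (DR0–DR5) sites, all their single-nucleotide variants and half-site ablations.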
row,Sequence,PBM binding z-score
1,TCTAGTCGGTCAAAGGTCACACACTCGAAATGCG,5.65
2,CCTTACGGGTCCCTCCAGGTTATAGCATCGGAGT,0.0642
3,CCGACTGGGGCAAGGTCACCATAACGCACAGCCA,3.26
4,TCTAGTTGGTCACGGAGGTCACAAACGACGGGTA,5.62
5,CCGACGGGGGCAAAGGTTACCATACTCAGTACGA,5.11
6,CGTCCAAGGTTAAGGTCAGTGAAAGAGACTCGAA,2.5
7,TGTCAAAGTTCAAAGGTGACGTAAGTATCCACAC,5.65
8,CCAACTGGGCCAAAAAGGTCATTGATGCCGATAA,4.89
9,GCTTAAGGGTCAAAGGTTATAGCATGAATAGAAT,6.45
10,AGAATGAGGTTACCAAAGGTCAGGGAAACGCTTG,5.67
11,CTCGAAAGGTCATGCTCAGGTGAGTATACCAAAC,5.69
12,TAGCCTAGGTCATGGGCCAGTGTACCACGCGAAC,2.18
13,ACTTACGGGTCTACGAGGTTATAGCACGCGTATA,2.83
14,AGCGAAAGGTCGAGGTGAGTATAGAGAAAGGGAA,2.71
15,TATACAGGGTCAAAGGCCAAAGTACGAATGTCGA,5.31
16,TAGCCTAGGTCATTCAGGGGCCACTATAGAAAGC,3.95
17,CCTTACGGGTCACTGACAGGTTATAGCGTTTGGA,3.63
18,ACTCGGATGACAAAGGTCAGAGCTACGCCAGTGA,3.14
19,ATATGTAGGTTAGCTGAGGTCATTCAGACTAGGC,6.12
20,ATCGAAAGGTCGACGCGGTGAGTATACACCGTTT,3.04

row,Sequence,PBM binding z-score
1,AGAATGAGATTACCAAAGATCAGGGAAACGCTTG,-0.0977
2,CGTCAAAGGTCAGCAGGTCAGTGAAAGCGACGTG,5.16
3,CCTACTGGGCCAAAAAGGTCATTGATGCCGATAA,4.83
4,TCTGCTAGGTCAACGTTGGTCAGCTAATCTGCTA,1.46
5,CGTCCAAAGTCAAAGGTCAGTGAAGAGATGACGG,3.16
6,AATACAGGGTCATCGTAGGTCAGAGTACGCACAG,6.2
7,GCTGCTAGGTCAACTGATGGCCAGCTAAAGCTCG,1.14
8,CGTCCAAGGTCTAGGTCAGTGAAAGAGACTCGAA,0.105
9,CAAACTAGGTCAAGGTCTAAGTCGGTTTGTGCCA,1.95
10,CTATGTAGGTTAGGGGGGTCATTCAGTTTGAAAG,7.68
11,AATACAGGGTCATCGTACGCCAGAGTACGCACAG,5.2
12,CATACAGGGTCGGCTAGGCCAGAGTAGGGACGGC,0.863
13,CAAACTAGTTCAAGAGGTCAAAGTCCGCTTCCCG,5.54
14,GCTGCTAGGTCAACTGATGGTCATCTAAAGCTCG,2.28
15,CCTAGTTGGTCAAGGTCACACCCGCTATAGGTAC,3.99
16,CGTCCAAGGTCATATGAGGTCAGTGAAGACAGAT,7.19
17,CCTCGGAGGACAACAGGAGGTCATAGCTGCCAGA,3.57
18,CGTCCAAGGTCAAAGGTCAATGAAGAGATGACGG,7.06
19,CGTCAAAGGTCAATGCTAGGTCAGTGAAAGCATT,6.01
20,TCGTGTAGGTTACGGGGGCATTCAGGGATGAAGA,4.42
